Experimental data from PubChem BioAssay (Tox21).
Inconclusive results are not listed. Activity calls are given as the source filed them. Unless noted, calls come from the whole dose curve; as a rule, active = well fitted curve in the direction sought with a large enough effect in the repeat runs; inconclusive = weak or mixed curves; inactive = no such curve, though single readings can be large; an effect the other way counts as inactive or inconclusive.

Key:
[1] = target: Retinoic acid receptor RXR-alpha (Homo sapiens) (UniProt P19793); experiment: qHTS assay to identify small molecule agonists of the RXR signaling pathway (AID 1159527; calls by dose curve; note: nearly all actives have a fitted effect of over 35% in size; note: potency is the fitted concentration of half-maximal effect)
Chain of Retinoic acid receptor RXR-alpha (Homo sapiens) (P19793 whole entry, looked up): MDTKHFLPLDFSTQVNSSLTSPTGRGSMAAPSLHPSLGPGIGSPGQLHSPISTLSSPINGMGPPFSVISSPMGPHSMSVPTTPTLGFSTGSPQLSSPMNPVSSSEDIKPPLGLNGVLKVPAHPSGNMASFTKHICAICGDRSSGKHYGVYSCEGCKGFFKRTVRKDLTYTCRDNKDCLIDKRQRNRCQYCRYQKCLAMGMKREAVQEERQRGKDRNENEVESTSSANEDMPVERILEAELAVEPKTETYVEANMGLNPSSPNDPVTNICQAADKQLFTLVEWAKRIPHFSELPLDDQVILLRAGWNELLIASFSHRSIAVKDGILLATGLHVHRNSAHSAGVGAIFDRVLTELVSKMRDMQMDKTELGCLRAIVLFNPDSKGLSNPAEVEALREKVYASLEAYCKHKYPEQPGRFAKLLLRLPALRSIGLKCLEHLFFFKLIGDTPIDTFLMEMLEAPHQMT
Procedure, shortened: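 Using 9-cis retinoic acid as the reference agonist, chemicals were tested in HEK 293T cells […] for 16 hr; substrate loading lasted 2 hr at room temperature.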

[2] = qHTS assay to identify small molecule agonists of the RXR signaling pathway - cell viability counter screen (AID 1159529); note: series mostly up to about 77 µM; nearly all actives have a fitted effect of over 50% in size
Procedure, shortened: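 Compounds dissolved in DMSO were pinned onto HEK 293T cells carrying a beta-lactamase reporter under RXR-alpha control and incubated 16 hr. Cytotoxicity was then quantified by CellTiter-Glo luminescence.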

[3] = qHTS assay to identify small molecule antagonists of the retinoid acid receptor (RAR) signaling pathway - cell viability counter screen (AID 1159551); note: nearly all actives have a fitted effect of over 35% in size
Procedure, shortened: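 Seed C3RL4 cells; next day add compound, then retinol to 1 uM final; incubate 6 h at 37 C; add CellTiter-Glo; read luminescence after 30 min at RT.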

[4] = qHTS assay to identify small molecule antagonists of the retinoic acid receptor (RAR) signaling pathway (AID 1159552; note: nearly all actives have a fitted effect of over 50% in size)
Procedure, shortened: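 Test chemicals and DMSO controls were pin-transferred onto C3RL4 cells a day after seeding; retinol (1 uM final) followed at once. Luminescent reporter output was quantified after 6 hr of co-incubation and 30 min with detection reagent.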

[5] = qHTS assay to identify small molecule agonists of the retinoic acid receptor (RAR) signaling pathway (AID 1159553); note: potency is the fitted concentration of half-maximal effect
Procedure, shortened: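 Activation of retinol signaling was monitored via a RARE luciferase reporter in C3RL4 cells. After 6 hr compound treatment at 37 C, detection reagent was added for 30 min at room temperature before luminescence reading.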

[6] = qHTS assay to identify small molecule antagonists of the estrogen related receptor (ERR) signaling pathway from Tox21 library - cell viability counter screen (AID 1224834); note: nearly all actives have a fitted effect of over 30% in size
Procedure, shortened: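 CellTiter-Fluor fluorescence measured; ERR cells; 17.5 h compound incubation at 37 C; 30 min reagent step.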

[7] = target: Luciferin 4-monooxygenase (Photinus pyralis) (UniProt P08659); experiment: qHTS assay to identify small molecule inhibitors of firefly luciferase (AID 1224835); note: nearly all actives have a fitted effect of over 25% in size; note: potency is the fitted concentration of half-maximal effect
Chain of Luciferin 4-monooxygenase (Photinus pyralis) (P08659 whole entry, looked up): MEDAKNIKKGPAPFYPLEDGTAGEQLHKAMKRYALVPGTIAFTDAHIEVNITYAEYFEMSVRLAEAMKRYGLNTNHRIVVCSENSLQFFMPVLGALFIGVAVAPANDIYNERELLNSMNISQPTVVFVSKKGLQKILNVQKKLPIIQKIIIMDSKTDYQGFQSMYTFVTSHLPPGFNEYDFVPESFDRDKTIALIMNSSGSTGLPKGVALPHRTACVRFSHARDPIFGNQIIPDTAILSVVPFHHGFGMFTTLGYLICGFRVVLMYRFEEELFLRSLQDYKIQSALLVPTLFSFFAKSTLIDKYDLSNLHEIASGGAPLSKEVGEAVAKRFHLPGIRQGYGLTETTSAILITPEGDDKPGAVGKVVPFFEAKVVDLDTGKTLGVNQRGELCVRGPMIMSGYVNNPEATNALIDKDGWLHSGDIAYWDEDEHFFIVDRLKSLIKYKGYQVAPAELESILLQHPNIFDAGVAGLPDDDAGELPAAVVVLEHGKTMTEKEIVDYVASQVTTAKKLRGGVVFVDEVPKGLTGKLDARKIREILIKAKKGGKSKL
Procedure, shortened: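 Quantitative HTS format; KM concentrations of both substrates. Purified P. pyralis FLuc activity quantified from luminescence images.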

[8] = qHTS assay to identify small molecule agonists of the constitutive androstane receptor (CAR) signaling pathway - cell viability counter screen (AID 1224836); note: series mostly up to about 92 µM; nearly all actives have a fitted effect of over 45% in size
Procedure, shortened: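 23 h treatment, 37 C, 5% CO2. Cell line: HepG2 stably expressing hCAR with a CYP2B6-2.2kb construct. Co-treatment: PK11195, 0.75 uM final. Read-out: CellTiter-Fluor fluorescence intensity.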

[9] = qHTS assay to identify small molecule antagonists of the constitutive androstane receptor (CAR) signaling pathway - cell viability counter screen (AID 1224837); note: series mostly up to about 92 µM; nearly all actives have a fitted effect of over 45% in size
Procedure, shortened: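 Using CellTiter-Fluor, viability is scored in HepG2 cells stably carrying hCAR and a 2.2kb CYP2B6 reporter after 23 hr compound exposure across 15 concentrations, with CITCO present at 50 nM.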

[10] = qHTS assay to identify small molecule antagonists of the estrogen related receptor signaling pathway with the pleiotropic PPARgamma coactivator (PGC) from Tox21 10K library - cell viability counter screen (AID 1224840; active = well fitted cell-killing curve with a large enough effect in the repeat runs, not every such curve was filed as active; note: nearly all actives have a fitted effect of over 40% in size)
Procedure, shortened: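 Here the PGC/ERR cells serve as a cytotoxicity control: they are exposed to compounds for 17.5 hours at 37 C, and live-cell signal is quantified using CellTiter-Fluor fluorescence.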

[11] = target: Nuclear receptor subfamily 1 group I member 3 (Homo sapiens) (UniProt Q14994); experiment: qHTS assay to identify small molecule antagonists of the constitutive androstane receptor (CAR) signaling pathway (AID 1224838);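 note: HepG2 cells stably expressing hCAR with CYP2B6 luciferase reporter stimulated by CITCO; nearly all actives have a fitted effect of over 40% in size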
Chain of Nuclear receptor subfamily 1 group I member 3 (Homo sapiens) (Q14994 whole entry, looked up): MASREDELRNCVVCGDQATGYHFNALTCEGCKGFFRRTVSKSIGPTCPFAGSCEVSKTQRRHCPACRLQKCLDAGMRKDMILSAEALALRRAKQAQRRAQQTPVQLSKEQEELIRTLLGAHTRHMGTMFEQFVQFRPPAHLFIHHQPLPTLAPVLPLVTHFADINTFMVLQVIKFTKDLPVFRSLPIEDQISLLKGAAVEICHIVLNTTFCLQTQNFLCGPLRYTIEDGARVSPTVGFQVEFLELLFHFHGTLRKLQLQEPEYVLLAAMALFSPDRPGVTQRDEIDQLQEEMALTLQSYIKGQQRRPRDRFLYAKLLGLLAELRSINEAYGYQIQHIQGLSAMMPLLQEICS
Procedure, shortened: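 Reporter luminescence was quantified after 24 h exposure of hCAR/CYP2B6-2.2kb double-stable HepG2 cells to compounds at 15 concentrations in the presence of 50 nM CITCO final.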

[12] = qHTS assay to identify small molecule antagonists of the estrogen related receptor signaling pathway with the pleiotropic PPARgamma coactivator (PGC) from Tox21 10K library (AID 1224841; call rule not given here; note: series mostly up to about 92 µM; actives are mostly falling curves and most rising ones were filed inactive; nearly all actives have a fitted effect of over 50% in size)
Procedure, shortened: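 Each well held 2,000 PGC/ERR cells, pre-incubated six hours (37 C, 5% CO2). Test substances in DMSO were added by pin tool and left for 18 h at 37 C before luciferase detection by One-Glo.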

[13] = qHTS assay to identify small molecule agonists of the estrogen related receptor signaling pathway with the pleiotropic PPARgamma coactivator (PGC) from Tox21 10K library (AID 1224842); note: nearly all actives have a fitted effect of over 15% in size
Procedure, shortened: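 PGC/ERR reporter cells (NTP line) were seeded 2,000 per well, rested 6 h at 37 C/5% CO2, then pin-dosed with compounds in DMSO for 18 h at 37 C; luciferase read by One-Glo luminescence after 30 min at room temperature.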

[14] = target: Nuclear receptor subfamily 1 group I member 3 (Homo sapiens) (UniProt Q14994); experiment: qHTS assay to identify small molecule agonists of the constitutive androstane receptor (CAR) signaling pathway (AID 1224839); note: nearly all actives have a fitted effect of over 15% in size; note: potency is the fitted concentration of half-maximal effect;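 for activation: HepG2 cells stably carrying human CAR and a CYP2B6 luciferase reporter; series mostly up to about 92 µM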
Procedure, shortened: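 Compounds tested at 15 concentrations on HepG2 cells stably harbouring hCAR and CYP2B6-2.2kb reporter constructs, co-treated with PK11195 (0.75 uM final), 24 h at 37 C; luminescent reporter signal quantified.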
% is set by controls: 0 for no effect and ±100 for the full control effect.

CN1CCN(c2c(F)cc3c(=O)c(C(=O)O)cn(CCF)c3c2F)CC1
inactive: Potency [1] | Potency [2] | outcome [3] | Potency [4] | Potency [5] | Potency [6] | Potency [7] | Potency [8] | Potency [9] | Potency [10]

O=C(O)[C@@H]1CSCN1
inactive: Potency [1] | Potency [2] | outcome [3] | Potency [4] | Potency [5] | Potency [6] | Potency [7] | Potency [8] | Potency [9] | Potency [11] | Potency [10]

CCCNC(C)(C)COC(=O)c1ccccc1
inactive: Potency [1] | Potency [2] | outcome [3] | Potency [4] | Potency [5] | Potency [6] | Potency [7] | Potency [8] | Potency [9] | Potency [11] | Potency [10] | Potency [12] | Potency [13]

C1CSCCS1
inactive: Potency [1] | Potency [2] | outcome [3] | Potency [4] | Potency [5] | Potency [6] | Potency [7] | Potency [8] | Potency [9] | Potency [14] | Potency [10] | Potency [12] | Potency [13]

CCc1nnc(NS(=O)(=O)c2ccc(N)cc2)s1
inactive: Potency [1] | Potency [2] | outcome [3] | Potency [4] | Potency [5] | Potency [6] | Potency [7] | Potency [8] | Potency [9] | Potency [14] | Potency [10] | Potency [12] | Potency [13]

CC(C)CC(=O)OCc1ccccc1
inactive: Potency [1] | Potency [2] | outcome [3] | Potency [4] | Potency [5] | Potency [6] | Potency [7] | Potency [8] | Potency [9] | Potency [11] | Potency [10]

O=C1CCCc2ccccc21
inactive: Potency [2] | outcome [3] | Potency [4] | Potency [5] | Potency [6] | Potency [7] | Potency [8] | Potency [9] | Potency [11] | Potency [10] | Potency [12] | Potency [13]
active: Potency [1] 6.99 µM

CC(C)(C)c1cccc(O)c1
inactive: Potency [1] | Potency [2] | outcome [3] | Potency [4] | Potency [5] | Potency [6] | Potency [8] | Potency [9] | Potency [10] | Potency [12] | Potency [13]

Cc1cc(NS(=O)(=O)c2ccc(N)cc2)nc(C)n1
active: Potency [14] 11.9 µM
inactive: Potency [1] | Potency [2] | outcome [3] | Potency [4] | Potency [5] | Potency [6] | Potency [9] | Potency [11] | Potency [10]

COC(C)CCO (stereo not given)
inactive: Potency [1] | Potency [2] | outcome [3] | Potency [4] | Potency [5] | Potency [6] | Potency [7] | Potency [8] | Potency [9] | Potency [11] | Potency [10]

FC(F)(F)c1ccccc1
inactive: Potency [1] | Potency [2] | outcome [3] | Potency [4] | Potency [5] | Potency [6] | Potency [7] | Potency [8] | Potency [9] | Potency [11] | Potency [10] | Potency [12]

O=c1oc2c(O)c(O)cc3c(=O)oc4c(O)c(O)cc1c4c23
inactive: activation [1] 11.4% [at 15.8 µM] | activity change, negative = cytotoxicity [2] 8.17% [at 15.8 µM] | activity change, negative = cytotoxicity [3] -0.41% [at 19 µM] | activity, negative = inhibition [4] 3.23% [at 19 µM] | Potency [5] | viability change, negative = cytotoxic [8] -3.24% [at 19 µM] | activity change, negative = cytotoxicity [9] 9.67% [at 19 µM] | activity, negative = inhibition [11] 7.54% [at 19 µM] | activation [14] -0.67% [at 19 µM] | viability change, negative = cytotoxic [10] -7.93% [at 19 µM]
active: Potency [7] 12 µM

Cc1cn([C@@H]2O[C@H](CO)[C@@H](O)[C@@H]2F)c(=O)[nH]c1=O
inactive: Potency [1] | Potency [2] | outcome [3] | Potency [4] | Potency [5] | Potency [6] | Potency [7] | Potency [8] | Potency [9] | Potency [11] | Potency [10]

CCCCCOc1ccc(C2SC(=O)NC2=O)cc1OCC (stereo not given)
active: Potency [1] 5.35 µM | Potency [5] 21.1 µM
inactive: Potency [2] | outcome [3] | Potency [4] | Potency [6] | Potency [8] | Potency [9] | Potency [11] | Potency [10]

CN1[C@@H]2CC[C@H]1CC(OC(=O)c1c[nH]c3ccccc13)C2 (stereo not given in full)
inactive: Potency [1] | Potency [2] | outcome [3] | Potency [4] | Potency [5] | Potency [7] | Potency [8] | Potency [9] | Potency [11] | Potency [14] | Potency [10]

CC1(C)S[C@@H]2[C@H](NC(=O)C(C(=O)O)c3ccccc3)C(=O)N2[C@H]1C(=O)O (stereo not given in full)
inactive: Potency [1] | Potency [2] | outcome [3] | Potency [4] | Potency [5] | Potency [6] | Potency [7] | Potency [8] | Potency [9] | Potency [11] | Potency [10] | Potency [12] | Potency [13]

COc1nc(C)nc(NC(=O)NS(=O)(=O)c2ccccc2OCCCl)n1
inactive: Potency [1] | Potency [2] | outcome [3] | Potency [4] | Potency [5] | Potency [6] | Potency [7] | Potency [8] | Potency [9] | Potency [11] | Potency [10] | Potency [12] | Potency [13]

Cc1ccc(C(C)C)cc1O
inactive: Potency [1] | Potency [2] | outcome [3] | Potency [6] | Potency [7] | Potency [8] | Potency [9] | Potency [10]

CCOC(=O)c1cc(=O)c2c(OCC(COc3cccc4oc(C(=O)OCC)cc(=O)c34)OC(=O)[C@@H](N)CCCCN)cccc2o1
inactive: Potency [1] | Potency [2] | outcome [3] | Potency [4] | Potency [5] | Potency [7] | Potency [8] | Potency [9] | Potency [11] | Potency [10] | Potency [12]

Cc1c[nH]c(=S)[nH]c1=O
inactive: Potency [1] | Potency [2] | outcome [3] | Potency [4] | Potency [6] | Potency [7] | Potency [8] | Potency [9] | Potency [11] | Potency [14] | Potency [10]

CCN(CC)CC1CCCCN1CC(=O)N1c2ccccc2C(=O)Nc2cccnc21 (stereo not given)
inactive: Potency [1] | Potency [2] | outcome [3] | Potency [4] | Potency [6] | Potency [7] | Potency [8] | Potency [9] | Potency [10] | Potency [12]

CCCCCCn1c(=O)c2c(ncn2C)n(C)c1=O
inactive: Potency [1] | Potency [2] | Potency [4] | Potency [5] | Potency [6] | Potency [7] | Potency [8] | Potency [9] | Potency [11] | Potency [14] | Potency [10] | Potency [12] | Potency [13]
